Compound activity deposited in PubChem by Johns Hopkins Ion Channel Center.
TMEM16A inh: inhibitors of mouse TMEM16A calcium-activated chloride channel. Q8BHY3. HEK293 TMEM16A/YFP iodide influx fluorescence, ionomycin. normalized B-score (activity score, 25-100; higher = stronger inhibition) at 10 µM. actives 1.2% (n = 310,000). AID 588511;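 active means ratio plate-corrected score three or more library SD toward inhibition, starting fluorescence score within five deviations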;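 further: score derived from kinetic fluorescence span divided by baseline fluorescence per well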
CHT inh: inhibits the human high affinity choline transporter. AID 488975. Q9GZV3. actives 0.86% (n = 310,000). B-score at 10 µM. CHT-expressing cells, membrane potential dye, choline response; stronger effect = lower value;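 active means B-score over 3 SD under the library average, and starting fluorescence ratio not unusually high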;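 further: choline stimulus applied at its EC90 after an EC20 pre-addition; B-score computed on integrated fluorescence ratio after choline addition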
TMEM16A act: activators or potentiators of mouse TMEM16A chloride channel; Q8BHY3; HEK293 TMEM16A/YFP-H148Q/I152L, iodide quench fluorescence; stronger effect = lower value; B-score at 10 µM; actives 0.3% (n = 340,000);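 active means fluorescence-ratio B-score plate-corrected deviation score at least 3 library SD below zero, with starting fluorescence score within 5 deviations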;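 further: channel opened by trigger with iodide after compound preincubation; score built on the fluorescence ratio of max minus min over baseline; more negative score means more quench and so TMEM16A activation or potentiation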
CHT PAM: allosterically activates the human high affinity choline transporter; Q9GZV3; actives 0.49% (n = 310,000); AID 488977; CHT-expressing cells, membrane potential dye, choline EC20; stronger effect = higher value; LV-AA mutant CHT in HEK293 cells; B-score at 10 µM;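 active means initial fluorescence not abnormally high and integrated response B-score, plate-corrected, over 3 SD above library mean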
TMEM16A reconf: re-confirmation of mouse TMEM16A chloride channel inhibitors. shares compounds with TMEM16A inh. HEK293 TMEM16A/YFP-H148Q, iodide quench fluorescence; ionomycin added to raise cell calcium. inhibition, % at 10 µM. actives 39% (n = 2,300);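 active means mean duplicate percent inhibition, scaled so buffer wells are 0 and the reference blocker 100, over three buffer SD above buffer mean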
HEK293 Ca mobil: counter-screen for TMEM16A inhibitors: effect on calcium mobilization; calcium response (% of ionomycin), % at 10 µM; shares compounds with TMEM16A inh; actives 2% (n = 2,300); TMEM16A/YFP HEK293, Fluo4 calcium mobilization;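 active means duplicate-averaged calcium signal over 20% of the ionomycin maximum, relative to buffer baseline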;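 further: each well's signal is peak minus trough fluorescence divided by its pre-addition baseline; 0% = buffer wells and 100% = ionomycin wells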
YFP-HEK293 quench: parental YFP-HEK293 iodide quench counter-screen activity. shares compounds with TMEM16A inh. ionomycin. YFP ratio F(max-min)/F0 at 10 µM. 2,300 tested, under 10 active;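 active means yellow fluorescent protein signal ratio exceeding the buffer control mean by over 5 SD of those controls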;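 further: ratio is mean of duplicate wells from kinetic YFP trace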
ClC-1 inh: selectivity of TMEM16A inhibitors: inhibition of rat ClC-1 chloride channel; shares compounds with TMEM16A inh; CHO ClC-1-YFP, iodide influx fluorescence quench; iodide control reads 0, buffer control 100; ratio percent, % at 10 µM; 2,300 tested, under 10 active; AID 652236;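 active means duplicate-mean ratio percent above the mean of iodide-only control wells, which defines zero, plus 5 of their SD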;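 further: higher percent means stronger block of ClC-1 iodide influx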
Target sequence (P35524 whole entry, looked up): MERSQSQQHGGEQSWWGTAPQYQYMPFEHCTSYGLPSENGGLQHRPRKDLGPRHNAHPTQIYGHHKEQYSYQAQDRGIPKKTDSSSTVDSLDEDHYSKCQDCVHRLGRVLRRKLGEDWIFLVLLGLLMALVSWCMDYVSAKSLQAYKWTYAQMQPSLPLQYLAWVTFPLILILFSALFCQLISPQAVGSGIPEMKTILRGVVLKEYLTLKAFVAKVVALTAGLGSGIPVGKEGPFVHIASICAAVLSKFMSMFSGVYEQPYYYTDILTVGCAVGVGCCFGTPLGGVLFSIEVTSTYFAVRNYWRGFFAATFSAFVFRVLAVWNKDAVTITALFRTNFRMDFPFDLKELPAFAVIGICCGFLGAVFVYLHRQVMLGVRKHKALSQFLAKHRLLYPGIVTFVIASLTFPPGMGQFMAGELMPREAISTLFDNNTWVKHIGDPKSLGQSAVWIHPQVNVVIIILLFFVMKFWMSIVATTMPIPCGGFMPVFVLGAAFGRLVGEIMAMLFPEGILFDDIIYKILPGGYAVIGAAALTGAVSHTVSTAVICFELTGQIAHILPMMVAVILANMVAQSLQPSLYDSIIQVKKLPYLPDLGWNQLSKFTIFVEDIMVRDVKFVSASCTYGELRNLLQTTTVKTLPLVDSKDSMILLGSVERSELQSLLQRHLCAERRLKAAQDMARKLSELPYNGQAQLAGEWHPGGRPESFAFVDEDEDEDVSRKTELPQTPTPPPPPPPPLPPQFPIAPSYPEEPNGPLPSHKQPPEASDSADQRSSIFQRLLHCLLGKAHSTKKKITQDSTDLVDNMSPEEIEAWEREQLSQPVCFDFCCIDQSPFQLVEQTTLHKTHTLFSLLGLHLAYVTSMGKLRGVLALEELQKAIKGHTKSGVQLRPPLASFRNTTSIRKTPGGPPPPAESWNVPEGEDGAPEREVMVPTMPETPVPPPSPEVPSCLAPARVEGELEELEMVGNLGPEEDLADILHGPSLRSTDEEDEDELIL
* marks the source's active call; other numbers are inactive results; i = inactive; / = no result given. Rows were chosen to be rich in hits. Some 2.3% of all compounds tested hit in one or more screens of this group.

SMILES | TMEM16A inh | CHT inh | TMEM16A act | CHT PAM | TMEM16A reconf | HEK293 Ca mobil | YFP-HEK293 quench | ClC-1 inh
Cc1cc(C)nc(/N=C(\N)Nc2ccc(OCCC(C)C)cc2)n1 | 100* | i | i | i | 29%* | 56%* | -1.2 | -17
c1ccc2c(c1)oc1c(Nc3ccc4c(c3)OCCO4)ncnc12 | 25* | i | i | i | i | i | -0.92 | 3
CCOC(=O)c1c(C)nsc1NC(=O)C1CCCCC1 | i | i | i | i | / | / | / | /
CCc1nnc(NS(=O)(=O)c2ccc(NC(=O)c3cccc4ccccc34)cc2)s1 | i | i | i | i | / | / | / | /
COc1ccccc1NS(=O)(=O)/C=C/c1ccccc1 | i | i | i | i | / | / | / | /
Cc1nn(-c2cccc(C(F)(F)F)c2)c(=O)c2noc(C)c12 | i | i | i | i | / | / | / | /
CC(C)(C)c1ccc(OCc2ccc(C(=O)NCc3cccnc3)o2)cc1 | 100* | i | i | i | i | i | -1.1 | -16
O=C(NCCn1cc(SCc2ccccc2)c2ccccc21)c1ccccc1F | 25* | i | i | i | i | i | -1.2 | -10
O=C(Nc1ccccc1N1CCOCC1)c1cccc(S(=O)(=O)N2CCOCC2)c1 | / | / | i | / | / | / | / | /
CCN(CC)S(=O)(=O)c1ccc(-c2nnc(SCC(C)=O)o2)cc1 | i | i | i | i | / | / | / | /
NC(=O)c1ccc(=O)n(Cc2ccc(F)c(F)c2)c1 | i | i | i | i | / | / | / | /
CC(=O)c1cccc(NC(=O)c2ccc3c(c2)C(=O)N(Cc2cccnc2)C3=O)c1 | i | i | i | i | / | / | / | /
CC(C)n1nnnc1-c1cccc(Cl)c1 | i | i | i | i | i | i | -1.2 | -8
COc1ccc(CC2(CO)CCN(CC3=Cc4cc(Cl)ccc4OC3)CC2)cc1 | 25* | i | i | i | 16%* | i | -1 | -22
CCCn1c(N)c(C(=O)CSc2nnc(C3CC3)n2C2CC2)c(=O)[nH]c1=O | / | / | i | / | / | / | / | /
COc1ccc(S(=O)(=O)Nc2ccccc2C(=O)Nc2nc(-c3ccc(F)cc3)cs2)cc1OC | 100* | i | i | i | 50%* | i | -1.1 | -12
O=C(Nc1cccc(C(F)(F)F)c1)c1csc(-c2ccncc2)n1 | i | i | i | i | / | / | / | /
O=C(CCN1CCOCC1)Nc1ccccc1 | 100* | i | i | i | i | i | -1 | -1
O=C(Nc1cccnc1)c1ccccc1-c1nc(-c2ccccc2F)no1 | 25* | i | i | i | i | i | -0.86 | -12
CCOc1ccc(N(CC)S(=O)(=O)c2ccc3c(c2)n(C)c(=O)c(=O)n3C)cc1 | 100* | i | i | i | i | i | -1.2 | -6
S=C(NCCc1ccc(Cl)cc1)Nc1ccc(Cl)cc1Cl | 25* | i | i | i | i | i | -0.97 | -12
COc1ccc(N(C)C(=O)Cc2c(C(=O)O)[nH]c3ccccc23)cc1 | i | i | i | i | / | / | / | /
O=C(CSc1nnc(Cc2cc(=O)[nH]c(=O)[nH]2)n1-c1ccccc1)N1CCCCC1 | i | i | i | i | i | i | -0.85 | -10
COc1ccccc1-c1nc(C#N)c(N2CCc3ccccc3C2)o1 | 100* | i | i | i | i | i | -1.2 | -18
Cc1ccc(NS(=O)(=O)c2cccc(C(=O)Nc3cc(C)on3)c2)cc1 | 25* | i | -5.3* | i | i | i | -1.1 | -12
SMILES | TMEM16A inh | CHT inh | TMEM16A act | CHT PAM | TMEM16A reconf | HEK293 Ca mobil | YFP-HEK293 quench | ClC-1 inh
N#Cc1c(N2C(=O)Nc3ccccc3N2O)sc2c1CCCC2 | i | i | i | i | / | / | / | /
COc1ccc(CCn2c(=S)[nH]c3cc(C(=O)NCc4ccco4)ccc3c2=O)cc1OC | 25* | i | i | i | i | i | -0.91 | -24
Cc1nc2ccccc2n1CC(=O)OCC(=O)NCc1ccccc1 | i | i | i | i | / | / | / | /
CN(C)/C=N/NC(=O)C1Cc2c(ccc3ccccc23)O1 (stereo unspecified) | i | i | i | i | / | / | / | /
COCC1CCN(C(=O)c2cc(COc3ccc4ncccc4c3)on2)CC1 | 25* | i | i | i | 32%* | i | -0.89 | -13
FC(F)(F)c1cc(Oc2ccc(Cl)cc2)ncc1-c1nnc(-c2ccc(Cl)cc2)o1 | i | i | i | i | / | / | / | /
O=[N+]([O-])c1ccc(COc2cccc(CNc3ccc(F)cc3)c2)cc1 | i | i | i | i | / | / | / | /
CC(NC(=S)NNS(=O)(=O)c1cccc([N+](=O)[O-])c1)c1ccccc1 (stereo unspecified) | i | i | i | i | / | / | / | /
CCOC(=O)C(CSCC(=O)c1ccc(Cl)cc1)NC(=O)OC(C)(C)C (stereo unspecified) | 100* | i | i | i | i | i | -1 | -4
CCN(CC)S(=O)(=O)c1ccc(NC(=O)c2cc(C(=O)OC)cc([N+](=O)[O-])c2)cc1 | i | i | i | i | / | / | / | /
CN1/C(=C\C(=O)COC(=O)CNC(=O)c2ccc3ccccc3c2)C(C)(C)c2ccccc21 | i | i | i | i | 30%* | i | -0.96 | -16
Cc1cc(C)c(C#N)c(N2CCN(c3ccc(F)cc3)CC2)n1 | i | i | i | i | / | / | / | /
CCc1ccc(CNc2ccc(N3CCN(C(C)=O)CC3)cc2)cc1 | 25* | i | i | i | i | i | -1.1 | -14
CCN1C[C@@H]2[C@@H]3C(=O)N(Cc4ccccc4)C(=O)[C@@H]3[C@](C)(C1=O)N2C(=O)c1ccc(C)cc1 | / | / | i | / | / | / | / | /
Cc1nc2ccc(N=NC3=C(O)CC(C)(C)CC3=O)cc2s1 | i | i | i | i | / | / | / | /
Fc1ccc(-c2nnc(CN3CCN(c4ncc(C(F)(F)F)cc4Cl)CC3)o2)cc1 | 100* | i | i | i | i | i | -1.1 | -19
COc1cc(CN(C)CC(=O)c2[nH]c(C)c(C(C)=O)c2C)ccc1OC(F)F | 25* | i | i | i | 17%* | i | -0.99 | -14
COc1ccc(NS(=O)(=O)c2ccc3c(c2)Cc2ccccc2-3)cn1 | 25* | i | i | i | i | i | -1.5 | -3
